± gives the standard deviation of the averaged measurements. In all, about 25,000 sequences were measured (“ln(normalized median fluorescence intensity)”: median about 8.9, highest 2% from about 10 on). Many of the other results were omitted from the sample, so the highest values are more common in it than they were.

This test concerns PfAP2-LT AP2 domain (GST-tagged). As to the kind of experiment: gcPBM binding intensity (ln(normalized median fluorescence intensity)); higher = stronger DNA binding. An outline of the steps:
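In this array assay, P. falciparum DNA-binding domains with a GST tag, expressed in E. coli, were applied for 1 h to primer-extended double-stranded 36-bp intergenic genomic probes and negative controls on an Agilent 4 × 180k array. Bound protein was visualised with Alexa488 anti-GST antibody at 488 nm. Binding intensity is the highest Masliner-normalised natural-log median intensity across replicate spots of either probe orientation.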
In the case of “TTTTATTTTTAAGGATGTACTCAATTGTTTATATAC [XGTACX_site3965]”, the “gcPBM binding intensity (ln)” value came out at 8.85 ± 0.4.
Next, “TGAAAAAAGAAAAATACACACATATAATATAATATA [CACACA_site2255]”: 9.02 ± 0.49; “CATACAGACGAACACACACACATATAAATATAAATA [CACACA_site6443]”: 9.7 ± 0.38.
Next, “TTCTATTTTAATATCTGTACATAATAAAGATCCATT [XGTACX_site1142]”: 8.46 ± 0.49; “ATAAAGCCATACAATACACACATTTTACATGGCTGT [CACACA_site5756]”: 9.26 ± 0.42; “TGGTAATACCCATACACACACACATACCCATATATA [CACACA_site5509]”: 9.76 ± 0.33.
Next, “TGTGTCAAGTTTAATAAACGCATATAATATATATGA [CACACA_negctrl_site607]”: 8.59 ± 0.41.
On to “AACATATAAAAATATGCACACACAGGAATACAAACA [CACACA_site8127]”, for which the “gcPBM binding intensity (ln)” value was determined as 9.89 ± 0.45.
Next, “AAATATTATGTGGCAAGTACATAAAGAAAATGCTTA [XGTACX_site3356]”: 8.89 ± 0.56.
Next, “AAAAAAAAAACATACACACACATATATATATATATG [CACACA_site1586]”: 9.46 ± 0.3; “AAATAAATAAAAAACACACACAAATAAATAAATATA [CACACA_site2249]”: 9.46 ± 0.39.
Next, “AGTATTATATATATATGTACATAATATACATATATA [XGTACX_site8514]”: 8.73 ± 0.36; “ATAATTAACAAATACACACACACACGCCCACAAAAA [CACACA_site6389]”: 10 ± 0.11; “CACACGCACAGACACACACACACACGGATATAAATA [CACACA_site6301]”: 10.2 ± 0.38.
For “AAACATAAGGGACACACACACATATATATATATATA [CACACA_site5920]”, the “gcPBM binding intensity (ln)” value was found to be 10.2 ± 0.27.
As to “GCTATAAATACAGACGCACACATATACATACAGATA [CACACA_site5778]”, the “gcPBM binding intensity (ln)” value came to 9.33 ± 0.42.
Next, “AAGAATACACCACGCACACACACTTGAGAAAAAATA [CACACA_site3828]”: 9.96 ± 0.47; “AAAACACAAAAAAAATGTACACATATATATATATAT [XGTACX_site8509]”: 9.84 ± 0.12; “TAAACAGACATACATACACACATACATACAGACATA [CACACA_site6997]”: 9.61 ± 0.37.
Next, “TTCTATTCAAATGCAAAATTATTAAATAAAAAATAA [GTGCAC_negctrl_site708]”: 8.31 ± 0.43.
“TAATATAATCTGAGTGCACACAAATAAATAAACATA [CACACA_site8032]”: the “gcPBM binding intensity (ln)” value was determined as 9.16 ± 0.44.
On to “CATATAATTATATATCGTACATATTAATATAATTAC [XGTACX_site401]”, for which the “gcPBM binding intensity (ln)” value was 8.68 ± 0.38.
Next, “GAGAAAAATAAATACACACACATAAATAAATACATA [CACACA_site5102]”: 9.74 ± 0.42.
Next, “ATTCATTCATATGTTACACACACACCCACCCATAAA [CACACA_site9066]”: 9.71 ± 0.23; “ATTCATTATTCACCTTGTACACAAATGATTATCGTA [XGTACX_site455]”: 8.93 ± 0.45; “TAAAAGGATACATATACACACATATATATATATATA [CACACA_site2791]”: 9.72 ± 0.13.
Next, “TAGTGTGCCAAATTAGCACACACATATATACATGAA [CACACA_site8910]”: 9.6 ± 0.36.
For the sequence “TACAGACATACATACACACATACATACAGACATACA [CACACA_site1941]”, the “gcPBM binding intensity (ln)” value is 9.43 ± 0.38.
On to “TACAGATACAGATACACACACACACCGAAATAAATA [CACACA_site4865]”, for which the “gcPBM binding intensity (ln)” value came to 10.2 ± 0.43.
Next, “TTAATATTTTGATGTGTACACATTAAAATAGTTTTA [CACACA_site5712]”: 8.46 ± 0.48.
Next, “AATATTCTATATGATACATGCATGATGGAATAAAAA [TGCATGCA_site980]”: 8.93 ± 0.3; “AATACACGCAAACACACACACACACCCACATATATA [CACACA_site638]”: 10.3 ± 0.14; “AGCACAGACGGACACACACACACACCCACAGACACA [CACACA_site4358]”: 10.1 ± 0.23.
Next, “TTAAAAAAAAAACACACACACATACACATATATATA [CACACA_site3299]”: 9.91 ± 0.2.
Consider “ATGAGTGCACAAATATATATATATATATATATATAT [CACACA_negctrl_site404]”, for which the “gcPBM binding intensity (ln)” value turned out to be 10.2 ± 0.26.
As to “TATCTCATAGTATACACACACACACGCGCACATATA [CACACA_site6917]”, the “gcPBM binding intensity (ln)” value worked out at 10.1 ± 0.3.
Next, “TAAAATAAAACAAACACACACACACCGACACAAAAA [CACACA_site5993]”: 10.1 ± 0.035; “AAGAAAAAAAAAAAAACACACATATATATATATATA [CACACA_site2027]”: 10.1 ± 0.14; “CGCACTAAAAAACACACACACACACCCATATATATA [CACACA_site4152]”: 10.2 ± 0.29.
Next, “AATATATCAAAAATTGGATAGTTTCTTATAAAAAAT [CACACA_negctrl_site39]”: 8.43 ± 0.46.
As to “AATAAATATATAAATACACACAAACATACAGATATA [CACACA_site6088]”, the “gcPBM binding intensity (ln)” value came out at 9.37 ± 0.35.
Next, “TATAAAAGTAGACACACACACATATAAATATAAATA [CACACA_site6567]”: 9.66 ± 0.27; “GTAAATACACATATGTGTACATATATATATATATAT [XGTACX_site3696]”: 9.67 ± 0.31.
Regarding “ATATATATATATTCCACACACACACCCAAAAAAAAA [CACACA_site3649]”, the “gcPBM binding intensity (ln)” value was found to be 9.745 ± 0.05.
Next, “TAAATGTCTTCAATGAAGTGGAAATGCTGTTATATA [CACACA_negctrl_site1155]”: 8.54 ± 0.31; “AAGGTATTTATAACTACACACTTATTTATAACCTAA [CACACA_site6194]”: 8.7 ± 0.43; “AAAAAGAAAAAACGAAGTACAATTATAAGATTATAT [XGTACX_site410]”: 8.86 ± 0.47.
Turning to “ATATTTATATATATCATACACACTAATATGTATATT [CACACA_site3409]”, the “gcPBM binding intensity (ln)” value stood at 8.95 ± 0.42.
Next, “GATATTATGTGTTTGGTATTTCGATCTTGTCAGGAC [CACACA_negctrl_site426]”: 8.93 ± 0.41.
In the case of “AGGCTATAATACCATACACACATTTATAAAATAACA [CACACA_site6990]”, the “gcPBM binding intensity (ln)” value is 9.07 ± 0.42.
Turning to “CACAGATAAATTAACACACACACACCCATATATATA [CACACA_site3960]”, the “gcPBM binding intensity (ln)” value is 10.05 ± 0.071.
With “TAGATACATAAACACACACACACATACATATATACA [CACACA_site9139]”, the “gcPBM binding intensity (ln)” value came to 10.2 ± 0.23.
Next, “AAATAAATGAAACACACACACACAAAAAAAAAAAAC [CACACA_site2625]”: 10.2 ± 0.28.
For “AAAAAAAAAAAAAAAACACACATATATATATATATA [CACACA_site2436]”, the “gcPBM binding intensity (ln)” value is 10.095 ± 0.0071.
Next, “TACAAAAGTTAAACATGTACTTAATTATATGTTTTT [XGTACX_site2852]”: 8.57 ± 0.44; “TACCCACTAAAATACACACACACACCCACATATATA [CACACA_site6141]”: 10 ± 0.42; “TATTTATTAAGACACACACACACACGCACAAAATAA [CACACA_site6254]”: 10.3 ± 0.33.
Next, “ATTTGGCATAGACACACACACACACGCACGCACATA [CACACA_site6424]”: 10.3 ± 0.28; “CATATACATACACATACACACATACACCCATACACA [CACACA_site8514]”: 9.68 ± 0.29.
